# PubChem BioAssay AID504692 (The Scripps Research Institute Molecular Screening Center, 2011)
# Screen size: about 340,000 compounds; about 2,000 (0.59%) were called active. Cut-off read from the data, not from the text of the source: active = activation mostly above about 9.5% (no sharp cut-off); inactive = mostly below about 7.6%. Many of the other results were omitted from the sample, so actives are more common in it than they were.
# Biological target: 5-hydroxytryptamine receptor 5A (Homo sapiens) (UniProt P47898)
# Assay: activation of human 5-HT5A receptor – cell-based, luminescence, full-deck HTS, counter-screen for OPRM1-OPRD1 heterodimer agonist project, primary screen (AID 504692);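 note: 0% = cells with vehicle only and 100% = reference agonist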
# Conditions: HTR5A agonist assay, at 9.3 µM, active compounds read high
# Sequence of 5-hydroxytryptamine receptor 5A (Homo sapiens) (P47898 whole entry, looked up): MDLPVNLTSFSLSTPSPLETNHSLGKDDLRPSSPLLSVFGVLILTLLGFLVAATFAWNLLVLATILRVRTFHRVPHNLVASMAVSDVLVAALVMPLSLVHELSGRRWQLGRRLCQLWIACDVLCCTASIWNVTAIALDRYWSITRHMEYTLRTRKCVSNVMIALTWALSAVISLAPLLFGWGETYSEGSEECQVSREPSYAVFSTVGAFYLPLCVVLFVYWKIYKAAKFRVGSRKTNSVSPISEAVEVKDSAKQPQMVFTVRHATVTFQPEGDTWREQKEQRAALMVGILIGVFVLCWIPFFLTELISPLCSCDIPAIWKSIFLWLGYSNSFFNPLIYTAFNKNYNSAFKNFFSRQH
row,SMILES,activation
1,Cc1cc(C)c(S(=O)(=O)N(C)CC(=O)NCC2CCCO2)c(C)c1 (stereo unspecified),8.59% (inactive)
2,OCC1(CO)CC2(C1)CC(CO)(CO)C2,-2.41% (inactive)
3,O=C(O)COc1ccc(/C=N/O)cc1Br,1.32% (inactive)
4,O=C(O[C@H]1[C@H](Cc2ccccc2)NS(=O)(=O)[C@H]2C[C@@H]3C=C[C@]12O3)c1ccc([N+](=O)[O-])cc1,-6.9% (inactive)
5,CCn1c(SCC(=O)Nc2ccc3c(c2)OCCO3)nnc1-c1ccncc1,3.29% (inactive)
6,CC(C=Cc1ccccc1)=NNS(=O)(=O)c1ccc([N+](=O)[O-])cc1,2.51% (inactive)
7,NNC(=O)c1ccc(COCC(F)(F)C(F)F)cc1,8.26% (inactive)
8,Cc1c(Cl)c([N+](=O)[O-])nn1Cc1ccc(C(=O)N/N=C\c2cc(Cl)ccc2O)o1,13% (active)
9,Brc1ccc(-c2nn[nH]n2)cc1,8.54% (inactive)
10,OCCC1CN(Cc2cccn2-c2nccs2)CCN1CCc1ccccc1 (stereo unspecified),0.07% (inactive)
11,COC(=O)c1sccc1NC(=O)CSc1ccccc1NS(=O)(=O)c1cc(Cl)ccc1Cl,8.27% (inactive)
12,Cc1oc2c(F)c(F)c(F)c(F)c2c1S(=O)(=O)Nc1cccc(C(F)(F)F)c1,16.5% (active)
13,CCOc1ccccc1NC(=O)CCS(=O)(=O)c1cccc2nsnc12,6.16% (inactive)
14,O=C(/C=C/c1cccc(C(F)(F)F)c1)N1CCN(c2ccccn2)CC1,10.6% (active)
15,COc1ccc(C(=O)Nc2cccc(NC(=O)c3ccc(OC)cc3OC)n2)c(OC)c1,13.4% (active)
16,COc1ccccc1C(=O)COC(=O)COc1ccc(C#N)cc1,-2.03% (inactive)
17,COc1ccc(C/C(N)=N/OC(=O)c2ccco2)cc1OC,1.65% (inactive)
18,COCCCNC(=O)CN1CCN(Cc2ccccc2Cl)C1=O,2.41% (inactive)
19,Cc1ccc(-c2noc(CCC(=O)Nc3ccccc3N3CCN(C)CC3)n2)cc1,-1.14% (inactive)
20,N#CCCN(C(=O)COC(=O)c1ccc(S(=O)(=O)N2CCCCCC2)cc1)c1ccccc1,-3.52% (inactive)
21,CN(CC(=O)NCc1ccc(Cl)cc1)S(=O)(=O)c1cccs1,1.02% (inactive)
22,CC1CCN(S(=O)(=O)c2ccc3c(c2)n(C)c(=O)n3C)CC1,4.68% (inactive)
23,CCSc1nc(O)c(C(c2cccc(OC)c2)c2c(O)nc(SCC)[nH]c2=O)c(=O)[nH]1,6.11% (inactive)

row,SMILES,activation
1,COC(=O)c1c(NC(=O)C2CC(C)=C(C)CC2C(=O)O)sc2c1CCCCC2 (stereo unspecified),5.77% (inactive)
2,CCCCCCCCCCOC(=O)Cn1c(COc2ccc(C)cc2)[n+](C)c2ccccc21,9.74% (active)
3,CCN(C(=O)CSc1nnc(-c2ccncc2)o1)c1ccccc1,-1.64% (inactive)
4,Cc1ccc(S(=O)(=O)NCCC(=O)NCc2ccc(Cl)cc2)cc1C,-0.86% (inactive)
5,O=S(=O)(Nc1ccccc1)c1ccc(NS(=O)(=O)c2cccs2)cc1,9.34% (active)
6,COCCC(=O)N1CCC(Oc2ccc(C(=O)NCc3ccon3)cc2)CC1,1.64% (inactive)
7,O=C(c1cccc([N+](=O)[O-])c1)N1CCN(Cc2ccccc2)CC1,5.31% (inactive)
8,CC1(C)Cc2cccc(OCC(=O)NCc3ccccc3)c2O1,0.71% (inactive)
9,Cc1cccc(OC(=O)c2sc3ncn(C)c(=O)c3c2C)c1,-4.42% (inactive)
10,CC(C)CCN1CCN(Cc2ccc(C(F)(F)F)cc2)CC1CCO (stereo unspecified),-0.94% (inactive)
11,COc1cccc(NC(=O)CN(C)CC(=O)Nc2ccc3c(c2)CCC3)c1,7.9% (inactive)
12,CCc1nnc(NC(=O)c2cc(S(=O)(=O)N3CCCCC3)ccc2C)s1,3.55% (inactive)
13,N=c1c2c3c(sc2ncn1CCCN1CCOCC1)CCCCC3,6.44% (inactive)
14,O=C(CN1C(=O)C2C3C=CC(C3)C2C1=O)NCCc1ccccc1Cl (stereo unspecified),-1.28% (inactive)
15,CC(C)(C)NC(=O)COC(=O)c1cc(Cl)ccc1[N+](=O)[O-],7.24% (inactive)
16,COc1c(Cl)cc(C(=O)Nc2ccc(Cl)cn2)cc1Cl,18.5% (active)
17,CCCNC(=S)NC1CC2CCCC(C1)N2CC(C)C (stereo unspecified),4.6% (inactive)
18,CCN(CC)CCNS(=O)(=O)c1ccc(/C=C/C(=O)O)cc1,6.16% (inactive)
19,CCCOc1cccc(C(=O)Nc2ccccc2C(=O)N2CCN(C)CC2)c1,-7.36% (inactive)
20,CCn1c(SCC(=O)N/N=C/c2ccncc2)nc2ccccc21,0.02% (inactive)
21,COc1ccccc1CNC(=O)C1CCCN(S(=O)(=O)c2cccc3cccnc23)C1 (stereo unspecified),-3.07% (inactive)
22,Cc1cc(-c2ccc(C)c(S(=O)(=O)NC(C)Cc3ccco3)c2)on1 (stereo unspecified),11.8% (active)
23,Cc1ccc(/C=N/NC(=O)C(NC(=O)c2ccccc2)c2n[nH]c(=O)c3ccccc23)cc1 (stereo unspecified),3% (inactive)

row,SMILES,activation
1,COc1ccccc1CNC(=O)C1CCN(S(=O)(=O)c2ccc3c(c2)CC(C)N3C(=O)C2CC2)CC1 (stereo unspecified),-0.1% (inactive)
2,CC(NC(=O)COc1ccc(-c2ccccc2)cc1)C1CCCO1 (stereo unspecified),4.73% (inactive)
3,COc1ccc(C(CCN(Cc2ccc(OC)c(OC)c2)C(=O)CCl)c2ccccc2)cc1 (stereo unspecified),44.4% (active)
4,COc1cc(OC)c(-n2cc(-c3ccc(Cl)cc3)[nH]c2=O)cc1Cl,5.5% (inactive)
5,CC(C)(C)C1C/C(=C/c2ccco2)C(=O)/C(=C/c2ccco2)C1 (stereo unspecified),10.1% (active)
6,Cn1cc([N+](=O)[O-])c(C(=O)Nc2ccc3c(c2)OCCO3)n1,-1.8% (inactive)
7,COc1ccc2c(c1)SC(C)CC2=O (stereo unspecified),10.6% (active)
8,Cc1ccc(Cc2cnc(N)s2)o1,-3.06% (inactive)
9,Fc1ccccc1OCCSc1nc2ccccc2o1,4.15% (inactive)
10,Nc1ccc2nn(-c3ccc(Cl)cc3)nc2c1,3.34% (inactive)
11,COc1ccc2c(c1)C(=O)CC(c1ccccc1)O2 (stereo unspecified),-1.73% (inactive)
12,CCOC(=O)c1c(-c2ccc(-c3ccccc3)cc2)csc1NC(=O)CCC(=O)O,9.5% (active)
13,CC(C)CC(=O)NC(=S)NCc1ccccc1,-0.72% (inactive)
14,O=C(COc1ccccc1F)Nc1nc(-c2ccccn2)cs1,-1.27% (inactive)
15,Cn1nc(C(C)(C)C)c([N+](=O)[O-])c1C(N)=O,-3.65% (inactive)
16,O=C(N[C@@H](Cc1ccccc1)C(=O)OCc1ccccc1)c1nc[nH]c1C(=O)NC1CCNCC1,-1.94% (inactive)
17,CCOC(=O)CSc1nc2ccc(C)cc2n2cnnc12,-0.67% (inactive)
18,COc1ccccc1CCNC(=O)c1cnccn1,2.02% (inactive)
19,O=C(NCCS(=O)(=O)NCc1ccc(F)cc1)c1ccccc1,-3.96% (inactive)
20,COc1cccc2cc(-c3cc(=O)oc4cc(C)c(O)cc34)oc12,1.11% (inactive)
21,CC(Cc1ccccc1)C(=O)N(C)Cc1ccccc1 (stereo unspecified),12.5% (active)
22,CN(CCc1ccccc1)c1ccc([N+](=O)[O-])cn1,2.92% (inactive)
23,COc1cc(SC#N)ccc1N=Cc1c(C)[nH]n(-c2ccc(C)cc2)c1=O,11.4% (active)

row,SMILES,activation
1,COc1ccc(/C=N/NC(=O)c2ccncc2)cc1CN1CCCc2ccccc21,1.74% (inactive)
2,CC1C(C)N(C(=O)CCl)c2ccccc2N1C(=O)CCl (stereo unspecified),8.76% (active)
3,CCSc1nc(-c2ccc(OC)cc2)cc(-c2ccc(OC)cc2)c1C#N,0.07% (inactive)
4,CC(C)CNC(=O)c1cc(-c2ccc(Br)cc2)on1,5.27% (inactive)
5,Cc1ccc(S(=O)(=O)Nc2nc(CN3CCOCC3)nc3sc(C)c(C)c23)cc1,7.7% (inactive)
6,CN(CC(=O)Nc1ccc(F)cc1)CC(=O)Nc1ccc(Cl)c(S(=O)(=O)N2CCOCC2)c1,5.23% (inactive)
7,COc1ccc(/C=C(\C#N)c2c[nH]c3ccccc23)cc1,19.6% (active)
8,Cc1ccc(SCCC(=O)Nc2cc(C)on2)cc1,-4.61% (inactive)
9,COc1ccc(C(=O)O/N=C(\N)Cc2ccc(Cl)cc2Cl)cc1OC,27.1% (active)
10,O=C(NC1CCCC1)c1cc(-c2ccccc2)on1,-5.2% (inactive)
11,Cc1ccc(C(=O)O/N=C(\N)c2ccccn2)cc1Cl,4.33% (inactive)
12,CNC(=O)c1c(NC(NC(=O)c2ccco2)C(=O)c2ccc(Cl)cc2)sc2c1CCCC2 (stereo unspecified),-4.03% (inactive)
13,Cc1ccc(S(=O)(=O)N2CCN(C(=O)COC(=O)/C=C/c3cccc(Cl)c3)CC2)c(C)c1,8.67% (inactive)
14,O=C1[C@@H]2C(Cc3ccc(O)cc3)NC3(C(=O)Nc4ccc(F)cc43)[C@@H]2C(=O)N1c1ccc(F)cc1 (stereo partly specified),1.44% (inactive)
15,COc1ccc(CCNC(=O)CC2SC(=Nc3cc(C)cc(C)c3)NC2=O)cc1OC (stereo unspecified),1.71% (inactive)
16,Cc1cc(C)c2nc(N(CCN(C)C)C(=O)/C=C/c3cccs3)sc2c1,11.5% (active)
17,Cc1ccccc1NC(=O)CSc1ccc2nnc(-c3ccccn3)n2n1,-2.77% (inactive)
18,Cc1ccccc1OCC(=O)Nc1nnc(S(=O)(=O)N2CCCC2)s1,4.03% (inactive)
19,Cc1cccc(NC(=O)CN2CCCN(S(=O)(=O)c3ccc(Br)s3)CC2)c1,0.97% (inactive)
20,CCn1c2c(c3ccc(OC)cc31)CCCC2=O,2.01% (inactive)
21,Cc1c(C(=O)OCC(=O)N2CCCC2=O)oc2ccccc12,17.4% (active)
22,COc1ccc(N(CC(=O)NC2CCCC2)C(=O)CS(=O)CC(=O)Nc2ccc3c(c2)OCO3)cc1 (stereo unspecified),1.5% (inactive)
